According to ChEMBL document CHEMBL3988442, “University of Dundee, Small-Polar-MMV Screening Library” (2021):
Hit rate of the full screen: of about 48,000 compounds, about 13,000 (27%) showed an effect of 50% or more. Some of the results follow.

Tested on: Wolbachia pipientis
Assay: Anti-Wolbachia Cell-Based Screen
Type: functional
Parameters: scale not given: in the data most compounds retested in dose-response had high values
Conditions: 5 µM

Row | SMILES | Percent Effect
1 | O=C1COC2(CCN(Cc3ccco3)CC2)CN1Cc1cccnc1 | 107.7%
2 | O=C(CCn1cccn1)N1CCC(c2nnc(-c3ccccn3)o2)CC1 | 80.52%
3 | CCC(OC)C(=O)NCc1cc2n(n1)CCCN(C1CCCCC1)C2 (stereo not drawn) | 113.3%
4 | CCCc1n[nH]c(C2CN(CCCS(C)(=O)=O)CCO2)n1 (stereo not drawn) | 8.162%
5 | CN(Cc1ccco1)Cc1cnc2n1CCN(S(C)(=O)=O)CC2.O=C(O)C(F)(F)F | 3.882%
6 | CCCOC1CCCN(C(=O)c2ccnnc2)C1 (stereo not drawn) | 0.837%
7 | CC(C)(CNC(=O)C1CCCCN1S(C)(=O)=O)N1CCOCC1 (stereo not drawn) | 1.375%
8 | COc1cc2nc3n(c(=O)c2cc1OC)CCN(C(=O)C1CCC1)CC3 | 115.6%
9 | O=C(NCc1cccnc1)[C@@H]1CC[C@@H]2[C@@H](CCN2c2ncc(F)cn2)O1.O=C(O)C(F)(F)F.O=C(O)C(F)(F)F | -0.1893%
10 | Cc1nc2n(n1)CCN(S(=O)(=O)c1ccc(Cl)cc1)C2 | -10.09%
11 | O=C(O)C(F)(F)F.O=C(O)C(F)(F)F.O=C(O)C(F)(F)F.c1ccc(Cn2cc3c(n2)C(CNCc2ccco2)OCC3)nc1 (stereo not drawn) | -0.4855%
12 | O=C(O)C(F)(F)F.O=C1CCCN1CC1CN(CC2CCOCC2)Cc2nccn2C1 (stereo not drawn) | -5.52%
13 | Cl.c1cnc2c(c1)cc([C@H]1CCCO1)n2CCN1CCCCC1 | -14.33%
14 | O=C(O)c1ccc(CN2CCCC(Cc3ccn[nH]3)C2)cc1 (stereo not drawn) | 99.33%
15 | C[C@]1(O)CCN(Cc2cccnc2)C[C@@H]1Oc1cccc(F)c1 | 99%
16 | Cc1nn(-c2ccccc2Cl)c(C)c1CCC(=O)NCCS(C)(=O)=O | 98.33%
17 | Cc1ccc(C2CN(Cc3cnc(-c4cccnc4)s3)CCO2)o1 (stereo not drawn) | 6.287%
18 | CNC(=O)c1ccc2c(OC)n(C)nc2c1 | 2.989%
19 | COc1cccn(Cc2nnc(-c3cccc(F)c3)o2)c1=O | -11.98%
20 | NC(=O)c1ccc(C(=O)N2CCCCC2C2OCCO2)cc1 (stereo not drawn) | -10.24%
21 | CCOC(=O)N1CCC2(CCCN(C3CCOCC3)C2=O)C1 (stereo not drawn) | 112%
22 | CCCC1(NC(=O)C(c2ccc(F)cc2)N(C)C)CC1 (stereo not drawn) | 19.19%
23 | Cc1cc(N2CCC3(CCC(=O)N(CCO)C3)CC2)nc(N(C)C)n1 | 21.48%

Row | SMILES | Percent Effect
24 | CN(C)CCN1CC(C(=O)N2CCC(c3cccc(O)c3)CC2)CC1=O (stereo not drawn) | -14.83%
25 | COC(=O)c1cccn1C1CCN(Cc2nc3ccccc3o2)CC1 | 118.1%
26 | Cc1c(C(=O)NC2CCCOC2)nnn1-c1ccc(Cl)cc1F (stereo not drawn) | -27.09%
27 | Cc1nc2n(n1)CC(NCc1nc(-c3cccs3)no1)CC2 (stereo not drawn) | -19.82%
28 | O=C(NCCNc1ncccn1)N(Cc1ccc(F)cc1F)C1CC1 | -5.455%
29 | O=S(=O)(CCSc1nccn1C1CC1)c1ccccc1 | 2.896%
30 | Cc1cccc(NC(=O)NCC2(N3CCOCC3)CCSC2)c1 (stereo not drawn) | 9.501%
31 | O=C(Cn1cc(C(=O)O)ccc1=O)NCc1ccc(F)cc1Cl | 11.66%
32 | Cc1ccc(C(NC(=O)CN2CCc3cncnc3C2)C2CC2)cc1 (stereo not drawn) | 0.6852%
33 | O=C(c1cc2c([nH]c1=O)CCC2)N1CCCCC1c1cccc(F)c1 (stereo not drawn) | -12.81%
34 | CC(C)n1cnnc1CN1CCC2(CCCN(C3CCCCC3)C2=O)C1 (stereo not drawn) | 113.2%
35 | CC(C)c1ccc(S(=O)(=O)NC2(CC(N)=O)CCC2)cc1 | -1.072%
36 | CC(=O)Nc1ccc(CCC2(NC(=O)C3CC3)CCCCC2)cn1 | 53.79%
37 | O=C(Nc1ccccc1Oc1cccc(F)c1)NC1CCS(=O)(=O)C1 (stereo not drawn) | 9.337%
38 | Cc1noc(C)c1CCC(=O)NC(C)c1nnc2n1CCC2 (stereo not drawn) | -11.45%
39 | CN1Cc2[nH]nc(COCC3CC3)c2C1.O=C(O)C(F)(F)F.O=C(O)C(F)(F)F | -7.545%
40 | CCC(NC(=O)c1cc(NC(C)=O)ccc1Cl)c1cc(C)ccn1 (stereo not drawn) | -8.351%
41 | CCCS(=O)(=O)N1Cc2nccn2CC(CN(C)C)C1.O=C(O)C(F)(F)F (stereo not drawn) | -8.912%
42 | Cc1ccccc1OCC(=O)N1CC[C@]2(C[C@@H](OCC3CC3)CO2)C1 | 14.13%
43 | CN(CCc1ccccn1)C(=O)Nc1cc(C(F)(F)F)c[nH]c1=O | 14.36%
44 | CCOCc1ccccc1NC(=O)NC1CCN(C2CCCC2)C1 (stereo not drawn) | -8.399%
45 | CC(C)(C)NC(=O)C1CSCN1S(=O)(=O)c1ccccc1S(C)(=O)=O (stereo not drawn) | 4.107%
46 | CN1CCN(Cc2cn3c(n2)CN(Cc2ccncc2)CC3)CC1 | 100.2%

Row | SMILES | Percent Effect
47 | Cc1nc(COc2ccc(OC(C)C(N)=O)cc2)oc1C (stereo not drawn) | 1.86%
48 | CC(C)(C)C(=O)NCCn1ccc(-c2ccccn2)n1 | 67.15%
49 | COCCN(Cc1cccs1)c1nc(CCN)nc2ccccc12 | 106.1%
50 | Cc1nn(C(C)(C)C)c(=O)n1CC(=O)NCC(F)(F)F | 1.676%
51 | O=C(C[C@H]1[C@H]2CN(Cc3ccc(F)cc3)C[C@@H]12)N1CCCC1.O=C(O)C(F)(F)F | -45.89%
52 | O=C(c1coc(COc2cccc3cnccc23)n1)N1CCCCCC1 | 5.374%
53 | Cl.Clc1cccc(N[C@H]2CCCN[C@H]2Cc2ccccc2)c1 | 152.2%
54 | CSCCC(O)C(=O)N(C)Cc1cnn(-c2ccc(F)cc2)c1 (stereo not drawn) | 17.62%
55 | CCc1nc(C2CCCN2Cc2noc(Cc3ccccc3)n2)no1 (stereo not drawn) | -2.758%
56 | CC(C)c1noc(CCC(=O)NC(C)c2nnc3n2CCC3)n1 (stereo not drawn) | -10.52%
57 | Cc1nn(C)c(C)c1CCC(=O)N1CCCC1Cn1cccn1 (stereo not drawn) | 11.22%
58 | CCOC(=O)[C@]12CCCN(Cc3cccs3)C[C@H]1CN(CCOC)C2.O=C(O)C(F)(F)F.O=C(O)C(F)(F)F | 131.5%
59 | Cc1nn(-c2ccccc2)c(C)c1CNC(=O)NC1CC1 | 9.435%
60 | O=C(c1ccoc1)N1CCC2(CC1)COC(COCc1ccccn1)C2 (stereo not drawn) | 4.399%
61 | O[C@@H]1C[C@H]2CN(Cc3ccccc3)[C@H](Cc3ccccc3)CN2C1 | 111.3%
62 | Cc1ccc(F)cc1CC(=O)N1CC[C@@]2(O)CCNC[C@H]2C1 | -17.57%
63 | O=C(NC1CCN(c2ccc(-c3ccccc3F)nn2)C1)c1cc[nH]n1 (stereo not drawn) | 3.887%
64 | Cc1ncsc1C(=O)N1CCN(CCC(C)C)CC1 | 114%
65 | CC(CO)(NC(=O)Nc1nnc(C2CC2)s1)C1CCCCC1 (stereo not drawn) | -9.055%
66 | CCn1nc(-c2ccccc2F)ccc1=O | 11.86%
67 | NC(=O)C1CCCN1Cc1nccn1CC(F)(F)F (stereo not drawn) | -2.704%
68 | O=C(NCCNC(=O)C1Cc2cc(F)ccc2O1)C1CCCCC1 (stereo not drawn) | 14.96%
